The text below walks through data of PubChem BioAssay (NCATS).

Unmarked numbers belong to inactive results. Results filed as inconclusive are left out. Calls of active or inactive are those of the source. Unless noted, calls come from the whole dose curve; as a rule, active = well fitted curve in either direction with a large enough effect (not every such curve was filed as active); inconclusive = small, poorly fitted or top-dose-only effect, or another doubt; inactive = flat fitted curve, though single readings scatter. Bounds are passed on as bounds.

For experiment [1], the target named is Lysosomal acid glucosylceramidase (Homo sapiens) (UniProt P04062). Kind of experiment: Glucocerebrosidase-p2 (AID 348; in the data active = potency below about 10 µM; note: potency is the fitted concentration of half-maximal effect). As to conditions: purified GBA, blue fluorogenic substrate, 40 min. An outline of the steps:
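Normal human glucocerebrosidase (0.2 nM) with blue fluorogenic substrate (80 uM final) in citrate/phosphate pH 5.9 with 10mM sodium taurocholate, 0.01% tween-20; 40 min RT, NaOH/glycine stop; fluorescence Ex 365/Em 440; AC50 from a titration from 0.6 nM upwards.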

Experiment [2] is described as follows: AP1 Signaling Pathway (AID 357).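 Note: ME-180 reporter cells stimulated with EGF at its EC50 level; % is set by controls: 0 for no effect and ±100 for the full control effect.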 The settings on record: ME-180 AP-1-bla reporter, EGF-induced, beta-lactamase ratio, 5 h; at 7.69 µM (top of the series) unless noted. In outline: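 Titration-series screen for positive or negative modulators of EC50 EGF-induced signaling in ME-180 cells carrying an AP-1-driven beta-lactamase reporter. After 5 hours at 37 degrees Celsius, CCF4 460nm/530nm emission ratio gave %Activity; AC50 values derived.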

The target of experiment [3] is Cytochrome P450 1A2 (Homo sapiens) (UniProt P05177). As to the kind of experiment: p450-cyp1a2 (AID 410; calls by dose curve; note: potency is the fitted concentration of half-maximal effect;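 for activity change, negative = inhibition: -100% = full effect of reference inhibitor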). The settings on record: recombinant CYP1A2, luciferin-ME demethylation, luminescence; series mostly up to 11.4 µM. An outline of the steps: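 20nM CYP1A2, 100uM Luciferin-ME (=Km), 100mM KPO4; cpd 10 min RT; +NADPH regen, 60 min RT; stop/detect 20 min; luminescence. Normalized to furafylline 57 uM = full inhibition.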
Sequence of Cytochrome P450 1A2 (Homo sapiens) (P05177 whole entry, looked up): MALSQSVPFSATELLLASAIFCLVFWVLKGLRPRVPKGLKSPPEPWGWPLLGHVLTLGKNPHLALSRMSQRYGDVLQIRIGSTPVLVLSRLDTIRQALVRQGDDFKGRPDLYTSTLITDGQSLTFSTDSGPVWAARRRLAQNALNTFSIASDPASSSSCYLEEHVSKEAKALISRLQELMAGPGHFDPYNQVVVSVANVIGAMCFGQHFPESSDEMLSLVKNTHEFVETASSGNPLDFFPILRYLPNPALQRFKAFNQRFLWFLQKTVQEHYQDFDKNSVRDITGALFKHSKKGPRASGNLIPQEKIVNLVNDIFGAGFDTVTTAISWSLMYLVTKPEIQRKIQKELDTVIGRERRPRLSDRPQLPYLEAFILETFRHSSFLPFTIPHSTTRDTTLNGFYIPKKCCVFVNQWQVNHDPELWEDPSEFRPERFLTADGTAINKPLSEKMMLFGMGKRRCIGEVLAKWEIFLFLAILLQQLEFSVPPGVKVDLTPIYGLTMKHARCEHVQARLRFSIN

Experiment [4] can be described thus: NFAT Signaling Pathway (AID 444).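 Note: carbachol stimulus at about its EC50 of 1 µM final; % is set by controls: 0 for no effect and ±100 for the full control effect.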 As to conditions: Jurkat NFAT-bla M1, carbachol, beta-lactamase ratio, 5 h; at 7.69 µM (top of the series) unless noted. An outline of the steps: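 Jurkat cells carrying an NFAT-driven β-lactamase reporter and co-transfected muscarinic M1 receptor were treated with compound plus carbachol (1 uM final, an EC50 level) for 5 h at 37 °C. CCF4 loading followed for 1 h at RT; 460/530 nm ratio gave %activity.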

Experiment [5] is described as follows: Stat Signaling Pathway (AID 446).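 Note: ME-180 cervical cancer cells given 40 pM IL-6 alongside compound; SIE-controlled beta-lactamase reporter measured as 460/530 nm FRET emission ratio; % is set by controls: 0 for no effect and ±100 for the full control effect.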 The settings on record: ME-180 (cervical carcinoma) SIE beta-lactamase reporter, IL-6 stimulated, 5 h; at 7.69 µM (top of the series) unless noted. An outline of the steps: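 Compound effects on IL-6-induced STAT reporter activity were measured in ME-180 cells. After overnight culture, cells were co-treated with 40 pM IL-6 for 5 hrs before beta-lactamase substrate loading at room temperature.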

The target of experiment [6] is Glucocorticoid receptor (Homo sapiens) (UniProt P04150). As to the kind of experiment: GR-GFP Redistribution (AID 450;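 active = compounds whose dose series gives a full or clear partial fitted curve of increased nuclear translocation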; note: potency is the fitted concentration of half-maximal effect). The settings on record: U2OS GR-GFP nuclear translocation, laser cytometry, 2 h.
Sequence of Glucocorticoid receptor (Homo sapiens) (P04150 whole entry, looked up, the tested form may be a part): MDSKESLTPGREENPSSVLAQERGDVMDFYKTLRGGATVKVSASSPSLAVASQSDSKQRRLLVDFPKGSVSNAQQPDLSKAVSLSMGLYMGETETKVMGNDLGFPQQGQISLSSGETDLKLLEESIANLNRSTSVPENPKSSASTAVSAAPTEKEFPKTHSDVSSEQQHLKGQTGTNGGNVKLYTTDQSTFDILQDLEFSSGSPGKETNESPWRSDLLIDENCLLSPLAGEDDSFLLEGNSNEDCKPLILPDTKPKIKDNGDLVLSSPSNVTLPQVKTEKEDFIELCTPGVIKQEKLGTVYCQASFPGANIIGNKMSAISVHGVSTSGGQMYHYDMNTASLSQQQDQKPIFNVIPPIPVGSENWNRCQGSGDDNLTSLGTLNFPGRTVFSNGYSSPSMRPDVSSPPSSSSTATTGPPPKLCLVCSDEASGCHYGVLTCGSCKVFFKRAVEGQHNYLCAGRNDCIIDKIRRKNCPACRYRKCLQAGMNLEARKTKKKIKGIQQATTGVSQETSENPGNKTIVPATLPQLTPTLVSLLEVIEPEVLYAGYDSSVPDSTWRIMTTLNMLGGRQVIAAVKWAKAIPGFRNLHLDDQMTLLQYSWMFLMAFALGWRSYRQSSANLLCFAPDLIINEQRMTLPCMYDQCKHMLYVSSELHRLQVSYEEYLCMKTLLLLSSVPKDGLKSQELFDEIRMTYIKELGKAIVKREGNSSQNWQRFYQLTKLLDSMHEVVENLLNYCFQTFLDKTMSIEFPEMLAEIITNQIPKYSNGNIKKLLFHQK
Experiment [7] shares this target. As to the kind of experiment: GR-EFC Redistribution (AID 451; calls by dose curve; note: potency is the fitted concentration of half-maximal effect). The settings on record: CHO-K1 GR-EFC translocation, beta-gal luminescence, 2 h. In outline: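 CHO-K1 cells stably expressing nuclear-localized β-gal enzyme acceptor and GR fused C-terminally to the enzyme donor fragment; ligand-driven nuclear translocation restores β-gal by complementation. Compounds titrated up to 46 uM final, 2 h at 37 °C; luminescence read.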

Experiment [8] concerns the target Mitogen-activated protein kinase 10 (Mus musculus) (UniProt Q61831). As to the kind of experiment: JNK3 AlphaScreen Assay (AID 530).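 Note: kinase came from lysate of stimulated human HepG2 cells; % is set by controls: 0 for no effect and ±100 for the full control effect.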 As to conditions: JNK3 lysate, c-Jun phosphorylation; series mostly up to 11.4 µM. In outline: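 Biotinylated GST-cJun(1-79) served as substrate for JNK3 in HepG2 lysates stimulated with IL-1beta and TNF-alpha. ATP was 10 uM final, pH 7.6. Ser73 phosphorylation was quantified by AlphaScreen (680 nm excitation).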

Experiment [9] concerns the target 3',5'-cyclic-AMP phosphodiesterase 4B (Homo sapiens) (UniProt Q07343). Kind of experiment: qHTS Assay for Inhibitors of PDE-IV (AID 607; active = well fitted activation curve with a large enough effect in the main read-out, with a control signal flat, not every such curve was filed as active; note: % of control where 0% means no effect). The settings on record: HEK293 ACTOne CNG channel cells, membrane potential fluorescence; series mostly up to 22.9 µM. In outline: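 ACTOne HEK293 cells carry a modified cAMP-gated CNG channel and express endogenous PDE4; plated 1000 cells/well, compounds up to 22.9 uM final. Membrane-potential dye fluorescence (ex 535/em 590) was read; parental cells received 10 uM forskolin + 100 uM RO 20-1724.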
Background: qHTS replaces the single test concentration by a dilution series.

Sequence of 3',5'-cyclic-AMP phosphodiesterase 4B (Homo sapiens) (Q07343 whole entry, looked up): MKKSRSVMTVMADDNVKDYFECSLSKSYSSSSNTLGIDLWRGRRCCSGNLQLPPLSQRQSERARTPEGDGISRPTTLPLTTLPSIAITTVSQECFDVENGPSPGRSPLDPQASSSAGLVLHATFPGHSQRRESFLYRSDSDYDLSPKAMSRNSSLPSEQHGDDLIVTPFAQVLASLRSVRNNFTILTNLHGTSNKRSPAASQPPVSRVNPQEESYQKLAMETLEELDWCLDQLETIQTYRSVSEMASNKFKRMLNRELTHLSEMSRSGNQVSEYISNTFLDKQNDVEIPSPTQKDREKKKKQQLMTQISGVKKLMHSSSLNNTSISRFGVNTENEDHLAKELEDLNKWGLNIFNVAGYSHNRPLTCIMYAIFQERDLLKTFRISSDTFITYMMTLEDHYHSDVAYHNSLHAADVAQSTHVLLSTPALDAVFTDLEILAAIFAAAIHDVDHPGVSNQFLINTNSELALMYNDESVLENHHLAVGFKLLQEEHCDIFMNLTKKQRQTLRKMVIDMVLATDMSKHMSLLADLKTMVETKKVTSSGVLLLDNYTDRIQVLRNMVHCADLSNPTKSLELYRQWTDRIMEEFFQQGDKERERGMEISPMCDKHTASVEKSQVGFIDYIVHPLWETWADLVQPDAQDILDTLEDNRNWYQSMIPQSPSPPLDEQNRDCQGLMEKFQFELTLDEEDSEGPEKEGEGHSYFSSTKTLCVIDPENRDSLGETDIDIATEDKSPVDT
Sequence of Lysosomal acid glucosylceramidase (Homo sapiens) (P04062 whole entry, looked up): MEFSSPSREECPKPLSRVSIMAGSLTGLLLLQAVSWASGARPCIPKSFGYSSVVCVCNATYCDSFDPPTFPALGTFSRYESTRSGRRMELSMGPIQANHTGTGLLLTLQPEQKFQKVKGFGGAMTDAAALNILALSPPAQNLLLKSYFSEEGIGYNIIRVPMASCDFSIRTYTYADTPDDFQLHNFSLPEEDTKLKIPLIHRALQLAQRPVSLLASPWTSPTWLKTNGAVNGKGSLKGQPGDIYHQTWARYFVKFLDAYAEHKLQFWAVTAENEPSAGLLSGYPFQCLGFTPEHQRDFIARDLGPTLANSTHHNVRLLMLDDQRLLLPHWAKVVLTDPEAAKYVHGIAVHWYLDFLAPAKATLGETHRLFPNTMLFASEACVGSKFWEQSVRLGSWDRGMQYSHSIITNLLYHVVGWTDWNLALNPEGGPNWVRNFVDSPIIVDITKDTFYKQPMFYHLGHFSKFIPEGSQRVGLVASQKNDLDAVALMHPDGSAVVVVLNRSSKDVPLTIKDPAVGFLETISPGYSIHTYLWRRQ

With `Cc1cc2nc([C@H](C)C(=O)c3ccc(Cl)cc3)c(=O)[nH]c2cc1C`, the Potency in experiment [1] is > 11.4 µM; in experiment [3] it was 0.501 µM (active); in [6], > 46 µM; in experiment [7], > 9.22 µM. Besides, the activity change, negative = inhibition in [2] was -1.07%; in experiment [4], -5.22%. The activity, negative = inhibition in experiment [5] is -18.7%. The Potency result in [8] and in experiment [9] was “inactive” each time.

As to `O=C(O)[C@@H]1[C@@H](C(=O)NCc2ccccn2)[C@@H]2C=C[C@@H]1O2`, the Potency is > 11.4 µM in experiment [1], > 46 µM in experiment [6] and > 9.22 µM in experiment [7]. For the same compound, the activity change, negative = inhibition in [2] is -9.66%; in experiment [3], -0.1% [at 2.29 µM]; in experiment [4], -3.89%. The activity, negative = inhibition in experiment [5] is -3.58%. For the same compound, the Potency result in experiment [8] and in experiment [9] was “inactive” in each case.

With `c1ccc(CCNc2ccccn2)nc1`, the Potency in [1] is > 11.4 µM; in experiment [3] it was 5.01 µM (active); in experiment [6], > 46 µM; in experiment [7], > 9.22 µM. In addition, the activity change, negative = inhibition in [2] was -8.73%; in experiment [4], 2.35%. Also, the activity, negative = inhibition in experiment [5] was -1.9%. Besides, the Potency entry in experiment [8] and in experiment [9] was “inactive” throughout.

In the case of `CN1CCN(CCCN)CC1`, the Potency in experiment [1] is > 11.4 µM; in experiment [6] it was > 46 µM; in experiment [7], > 9.22 µM. The activity change, negative = inhibition in experiment [2] is 0.666%; in [4], 18.2%. Moreover, the Potency result in experiment [3], in experiment [8] and in experiment [9] was “inactive” in each case. The activity, negative = inhibition in experiment [5] is 6.19%.

For the compound `C[C@@]12CC[C@@H]3[C@H](CCC4=CC(=O)CC[C@]43C)[C@@H]1CC[C@@H]2C(=O)COS(=O)(=O)c1ccc(Br)cc1`, the Potency in experiment [1] is > 11.4 µM; in [6] it was 0.793 µM (active); in experiment [7], > 9.22 µM. Further, the activity change, negative = inhibition was -0.601% in experiment [2] and 19% in experiment [4]. The Potency entry in experiment [3], in experiment [8] and in experiment [9] was “inactive” each time. Further, the activity, negative = inhibition in experiment [5] was -0.203%.

On to `c1ccc(CCc2cccnc2)nc1`, for which the Potency in experiment [1] was > 11.4 µM; in experiment [3] it was 0.398 µM (active); in experiment [6], > 46 µM; in [7], > 9.22 µM. For the same compound, the activity change, negative = inhibition is 12.9% in experiment [2] and 14.1% in experiment [4]. The activity, negative = inhibition in experiment [5] is 0.19%. Besides, the Potency result in experiment [8] and in experiment [9] was “inactive” in each case.

Consider `COc1cc(C)cc(OC)c1/C=C\C(=O)O`, for which the Potency in experiment [1] was > 11.4 µM; in experiment [6], > 46 µM; in experiment [7] it was > 9.22 µM. Also, the activity change, negative = inhibition in experiment [2] was 12.4%; in experiment [4], 8.76%. The Potency result in experiment [3], in experiment [8] and in experiment [9] was “inactive” throughout. Moreover, in [5], the activity, negative = inhibition is 7.32%.

`Cc1cc(N2CCN(C)CC2)n2nc(-c3ccc(Cl)cc3)nc2n1`: the Potency was > 11.4 µM in experiment [1], > 46 µM in [6] and > 9.22 µM in [7]. Moreover, the figures for the activity change, negative = inhibition in experiment [2] and in [4] were -1.96% and 13.2%, respectively. The Potency entry in [3], in experiment [8] and in experiment [9] was “inactive” in each case. Besides, the activity, negative = inhibition in experiment [5] was 4.28%.

For the compound `CO[C@@H](NC(N)=O)C(=O)O`, the Potency is > 11.4 µM in [1], > 46 µM in [6] and > 9.22 µM in experiment [7]. Moreover, the values for the activity change, negative = inhibition in [2], in [3] and in [4] were -1%, -6.4% [at 2.29 µM] and 1.38%, respectively. Besides, in experiment [5], the activity, negative = inhibition was 8.15%. Moreover, the Potency result in experiment [8] and in experiment [9] was “inactive” each time.

For the compound `C/C(=C\c1ccc(Cl)cc1)C(C)(C)C(=O)O`, the Potency is > 11.4 µM in experiment [1], > 46 µM in [6] and > 9.22 µM in [7]. Moreover, the activity change, negative = inhibition is 2.81% in experiment [2] and -8.85% in experiment [4]. For the same compound, the Potency entry in experiment [3], in [8] and in [9] was “inactive” throughout. Moreover, in experiment [5], the activity, negative = inhibition was -7.44%.

Turning to `O=S(=O)(O)c1ccc(O)c2ncccc12.O=S(=O)(O)c1ccc(O)c2ncccc12.[Zn]`, the Potency in experiment [1] is > 11.4 µM; in experiment [3] it was 0.631 µM (active); in experiment [6], > 46 µM; in experiment [7] it was > 9.22 µM. Besides, the activity change, negative = inhibition was 6.49% in experiment [2] and -15.3% in [4]. Also, the activity, negative = inhibition in experiment [5] is 7.8%. For the same compound, the Potency result in experiment [8] and in experiment [9] was “inactive” in each case.

With `Cc1nc2cccc([N+](=O)[O-])c2n1CCCN(C)C`, the values for the Potency in experiment [1], in experiment [6] and in experiment [7] were > 11.4 µM, > 46 µM and > 9.22 µM, respectively. In addition, the activity change, negative = inhibition in experiment [2] is 11.7%; in experiment [4], 12.7%. In addition, the Potency entry in [3], in [8] and in experiment [9] was “inactive” each time. The activity, negative = inhibition in [5] was 9.88%.

`N[C@H]1[C@@H](C(=O)O)[C@H]2C=C[C@H]1C2`: the Potency is > 11.4 µM in [1], > 46 µM in [6] and > 9.22 µM in experiment [7]. The activity change, negative = inhibition in experiment [2] is 7.53%; in experiment [4], 24.6%. Besides, the Potency entry in experiment [3], in experiment [8] and in experiment [9] was “inactive” in each case. For the same compound, in experiment [5], the activity, negative = inhibition was 7.88%.

As for `NCCCc1ccc2oc3ccccc3c2c1`, the Potency was > 11.4 µM in experiment [1], 0.0316 µM (active) in experiment [3], > 46 µM in experiment [6] and > 9.22 µM in experiment [7]. The activity change, negative = inhibition in experiment [2] was 19.9%; in experiment [4] it was 14.4%. Further, the activity, negative = inhibition in experiment [5] is 0.365%. For the same compound, the Potency entry in [8] and in experiment [9] was “inactive” in each case.

With `Cc1ccc(N2CCN(CCC(=O)O)CC2)cc1`, the results for the Potency in [1], in experiment [6] and in experiment [7] were > 11.4 µM, > 46 µM and > 9.22 µM, respectively. Also, the activity change, negative = inhibition in experiment [2] is 4.25%; in [4] it was 2.05%. Also, the Potency entry in [3], in experiment [8] and in experiment [9] was “inactive” in each case. In experiment [5], the activity, negative = inhibition was 2.74%.
